An excerpt weighted towards active compounds, which were near 3.5% of everything screened.
FBW7 activator – activators of human E3 ligase FBW7 | Q969H0 | AlphaScreen FBW7–phospho-cyclin E peptide binding, activator screen | normalized activity (activation), % at 26.1 µM | hit rate 0.13% among 650,000 | AID 1259310; in the data active means normalized activity above about 1.9%;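 further: purified mutant Fbw7 with reduced substrate affinity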
Target sequence (Q969H0 whole entry, looked up): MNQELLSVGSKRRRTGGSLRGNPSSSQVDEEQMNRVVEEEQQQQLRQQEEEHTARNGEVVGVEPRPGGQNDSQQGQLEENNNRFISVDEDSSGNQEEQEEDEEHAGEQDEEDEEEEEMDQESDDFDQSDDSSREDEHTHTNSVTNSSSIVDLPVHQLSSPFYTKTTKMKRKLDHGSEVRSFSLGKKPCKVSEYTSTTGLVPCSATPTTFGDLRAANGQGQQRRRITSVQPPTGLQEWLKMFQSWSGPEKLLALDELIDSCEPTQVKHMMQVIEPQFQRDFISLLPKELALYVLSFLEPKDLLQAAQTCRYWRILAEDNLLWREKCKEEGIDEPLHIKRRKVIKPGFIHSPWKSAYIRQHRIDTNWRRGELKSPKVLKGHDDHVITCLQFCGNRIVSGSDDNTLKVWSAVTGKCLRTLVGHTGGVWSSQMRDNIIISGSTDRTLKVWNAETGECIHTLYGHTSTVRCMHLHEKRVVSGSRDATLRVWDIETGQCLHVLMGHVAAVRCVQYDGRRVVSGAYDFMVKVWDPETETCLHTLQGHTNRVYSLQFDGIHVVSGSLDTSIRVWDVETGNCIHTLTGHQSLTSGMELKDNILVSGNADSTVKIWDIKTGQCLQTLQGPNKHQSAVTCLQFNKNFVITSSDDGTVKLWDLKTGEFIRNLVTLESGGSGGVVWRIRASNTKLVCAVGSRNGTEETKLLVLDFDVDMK
TEAD-YAP inh – TEAD-YAP interaction inhibition; hit rate 1.4% among 640,000; inhibition, % at 9.12 µM; HEK-TIYL cells, TEAD-Gal4/YAP UAS-luciferase luminescence; in the data active means inhibition above about 32%;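 further: 0% = median of test compound wells and 100% = reference inhibitor wells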
GPR151 activ – activators of human GPR151. PathHunter beta-arrestin GPR151 cells, luminescence. activation, % at 11.2 µM. hit rate 1% among 650,000. AID 1508602; in the data active means activation above about 4.9%;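 further: 0% = median of compound wells and 100% = cells with positive control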
MITF inh – inhibitors of human MITF. AlphaScreen MITF homodimerization, bead proximity signal. inhibition, % at 2.6 µM. hit rate 0.91% among 650,000. O75030. AID 1259374; in the data active means inhibition above about 50%;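 further: 0% = vehicle wells with protein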
Numbers without * were called inactive.

SMILES	FBW7 activator	TEAD-YAP inh	GPR151 activ	MITF inh
CC(=O)N1C(=S)NC(=O)/C1=C/c1cc2cc(C)ccc2nc1N1CCOCC1	0.0	37.6*	0.6	-0.7
CC1CC(C)C[N+](=C2C=C(N3CCCC3)CC(C)(C)C2)C1 (stereo not given)	0.3	77.1*	4.1	5.9
OCCNc1nc(Nc2ccc(N3CCOCC3)cc2)nc2c1ncn2-c1ccsc1	-0.2	60.3*	0.1	1.9
Cc1nc(NC(=O)COc2ccc(Cl)cc2Cl)sc1C	-0.3	74.0*	-7.3	6.6
COC(=O)c1sc(-c2ccccc2)cc1NC(=O)c1cc(=O)c2ccccc2o1	1.1	-5.0	-2.1	17.7
COc1ccc(C(=O)Nn2c(SCC(=O)NC3CCCC3)nc3ccccc3c2=O)cc1	0.0	79.2*	-0.4	-1.2
Fc1cc(-c2nc(Nc3cccc(CN4CCOCC4)c3)ncc2F)cc(N2CCOCC2)c1	0.9	90.9*	-2.2	14.5
Cc1c(O)ccc(C(=O)CN2CCN(c3ccccc3)CC2)c1O	0.0	-0.8	-0.2	7.9
O=c1c(-c2nncn2-c2ccccc2)coc2c(O)c(O)ccc12	-0.5	-2.0	-1.8	53.1*
Cc1cc(OCC(=O)NCCCN(C)C)ccc1Br	0.7	6.4	0.5	17.2
CS(=O)(=O)N(CC(=O)Nc1cccc([N+](=O)[O-])c1)c1cccc2ccccc12	-0.1	-5.3	0.1	-6.0
CCOC(=O)c1ccc(NC(=O)CN2C(=O)CC(C)(C)S(=O)(=O)c3ccccc32)cc1	5.2*	21.5	-0.8	4.8
COc1ccc(S(=O)(=O)N2CCN(CCO)CC2)cc1	0.1	-2.6	-1.2	-9.3
CC1CN2c3ccccc3C(C)(C)C2(/C=C/c2ccc(N(C)C)cc2)NC1=O (stereo not given)	-0.7	38.9*	1.1	32.6
O=C1c2ccccc2C(=O)c2c(NCCCN(CCO)CCO)cccc21	-0.6	41.0*	0.6	15.3
C=CCOc1cccc(C(Nc2cc(C)ccn2)c2ccc3ccc(C)nc3c2O)c1 (stereo not given)	-0.1	16.9	-1.3	-60.0
CCN(CC)CCNc1nc2c(c(=O)[nH]c(=O)n2C)n1CC(C)C	-0.1	6.9	0.4	-1.2
COc1c(-c2cnn(C)c2)ccc2cnc(Nc3ccc(-n4cnc(N5CCOCC5)n4)cc3)nc12	-0.1	80.8*	-0.7	14.9
CCNC(=O)CC1SC(=Nc2ccc(OC)cc2)N(C)C1=O (stereo not given)	0.2	-9.9	-1.5	-7.8
CC(C)OC(=O)CSC1=C(C#N)C(c2ccccc2)CC(=O)N1 (stereo not given)	-0.1	62.1*	0.9	-7.2
Cc1nc(N)sc1C(=O)N/N=C\c1cccc(OCc2ccccc2)c1	-0.3	-37.4	-0.9	3.5
CCOC(=O)N1CCN(C(=O)C2CCN(Cc3cccc(OC)c3O)CC2)CC1	-0.1	-5.6	-0.8	54.9*
O=C(NN1C(=O)CSC1=S)c1ccccc1	0.0	0.9	0.5	-7.6
CCc1ccc(S(=O)(=O)N2CCSC2c2ccc(Cl)cc2)cc1 (stereo not given)	0.5	-41.8	-0.2	-6.9
CCCCN1CCCCC1C(=O)Nc1c(C)ccc(S(=O)(=O)N2CCCCC2)c1C (stereo not given)	0.5	12.6	-1.0	13.0
SMILES	FBW7 activator	TEAD-YAP inh	GPR151 activ	MITF inh
CCOC(=O)c1cc2c(=O)n3ccccc3nc2n(C)c1=NC(=O)C(C)(C)Oc1ccc(Cl)cc1	-0.1	-6.1	-1.9	-4.2
N#CC1=C(SCC(=O)Nc2ccc(Cl)c(Cl)c2)NC(=O)CC1c1cccs1 (stereo not given)	-0.1	58.8*	1.1	49.6
COc1ccc(/C=N/NC(=O)c2ccc(Cl)cc2)c(C(=O)O)c1OC	-0.1	-6.5	-0.8	-7.1
CCOC(=O)Nc1ccc(Cc2ccc(NC(=O)OCC)cc2)cc1	-0.1	33.2*	1.3	-4.0
O=C(N/N=C\c1ccccc1O)c1n[nH]c([N+](=O)[O-])n1	-0.3	-4.7	-0.3	36.7
O=C(Nc1ccc2ncccc2c1)c1ccco1	-0.1	-52.6	-0.6	-7.6
O=C(Nc1ccc(OC(F)(F)F)cc1)c1ccc(=O)[nH]c1	0.1	32.8*	0.5	-3.8
Oc1ccc(CCNc2nc(NC3CCC(O)CC3)nc3c2ncn3-c2ccsc2)cc1 (stereo not given)	-0.1	47.8*	-2.4	-3.7
CCN1CCN(CC(=O)c2cc(C)n(-c3ccccc3F)c2C)CC1	-0.2	-35.5	0.1	61.8*
CCCNc1nc(SC)nc2c1cnn2CCNC(=O)c1ccc(F)cc1	0.0	4.5	-0.4	1.4
COc1cccc(-c2cnc(NCc3ccc(F)cc3)n2C)c1	0.1	4.6	0.3	48.8
Cc1ccc(C(O)C(C)(C)C(=O)O)cc1 (stereo not given)	-0.2	2.8	-0.2	9.3
Cn1cc(-c2ccc3cnc(Nc4ccc(-n5cnc(N6CCOCC6)n5)cc4)nc3c2-c2ccccc2)cn1	-0.1	97.6*	-0.3	13.2
COCCNc1cc(-c2cccc(C(F)(F)F)c2)nc(-c2ccncc2)n1	0.0	17.3	0.6	3.6
O=[N+]([O-])c1cccc(CN2CCN(Cc3cc(Br)ccc3O)CC2)c1	0.0	9.5	0.4	65.3*
COc1ccc(C2CC(=O)c3c([nH]c(C(=O)OCCSC)c3C)C2)cc1OC (stereo not given)	0.0	43.7*	1.6	18.2
CCCOc1ccc2nc(NC(=O)OC)[nH]c2c1	0.0	34.4*	-1.2	-4.9
CC(C)(C)C(=O)NC(=S)Nc1ccccc1F	-0.1	-34.9	-0.4	-15.2
CCN(CC)c1ccc2cc(N3C(=O)CCC3=O)c(=O)oc2c1	0.1	62.1*	1.1	7.9
COc1cc(OC)cc(C(=O)NCc2nnc(SCC(=O)N3CCc4ccccc43)n2-c2cccc(C)c2)c1	0.2	-10.0	-0.4	8.6
CC(C)(C)N1C(=O)c2ccc(C(=O)Nc3cccc(O)c3)cc2C1=O	0.2	88.7*	-0.5	4.8
COc1ccc(N(CC(=O)NC2CCCC2)S(C)(=O)=O)c(OC)c1	-0.5	5.3	-1.1	-12.0
c1cnc(Nc2nc(NC3CC3)c3ncn(C4CCCCC4)c3n2)cn1	0.1	41.8*	4.8	7.3
Cc1cccc(-n2cc(-c3ccccc3)c3c(NCCc4ccc(Cl)cc4)ncnc32)c1	-0.2	0.1	-0.3	-2.5
CS(=O)(=O)N(Cc1ccccc1Cl)c1ccc(C(=O)NCc2ccco2)cc1	-0.1	-2.2	-0.2	2.7
SMILES	FBW7 activator	TEAD-YAP inh	GPR151 activ	MITF inh
COc1cccc(OC)c1C(=O)N1CCCCCC1	0.0	0.7	1.7	-1.9
CCCCN(c1ccc(C(=O)OC)cc1)S(=O)(=O)c1ccccc1	0.1	2.2	0.4	1.3
O=C(NCc1ccccc1)C(c1ccccc1)N(Cc1cccnc1)C(=O)c1csnn1 (stereo not given)	6.9*	-3.9	0.9	21.4
COc1cc(CN2CCCN(C)CC2)cc2c1OCO2	0.7	12.4	0.9	39.2
COc1ccc(CC(=O)Nc2ccc(Cl)cc2C(=O)O)cc1	0.1	0.7	-2.1	2.7
COc1ccccc1OCC(=O)n1nc(C)cc1C	0.2	-2.1	4.7	-2.2
COC(=O)c1cc(-c2ccc3c(c2)OCO3)no1	0.0	-10.7	0.9	-9.3
Cc1ccc2c(c1)sc1nc(-c3ccccc3)cn12	2.4*	96.3*	-6.5	-20.2

Compound activity from PubChem.
